Assay outcomes as filed in PubChem BioAssay.
HIF-2a block: HIF-2a inhibition | 786-0 RCC cells HIF-2a reporter, luciferase luminescence, overnight | inhibition, % at 18.8 µM | actives 0.72% (n = 360,000);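 active = inhibition of the luminescence signal of 40% or more relative to plate controls, in a single-dose primary screen at 18.75 µM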
CF NFkB block: inhibitors of cystic fibrosis induced NF-kB; KKLEB NF-kB-GFP reporter, PAF-induced, GFP fluorescence overnight; inhibition, % at 5 µM; actives 0.86% (n = 360,000);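 active = at least 50% inhibition at 5 µM, scaled per plate between neutral and stimulator controls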;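 also: PAF is a Pseudomonas aeruginosa culture filtrate used as stimulus; plate controls were PAF-stimulated DMSO wells for no effect and unstimulated DMSO wells for full effect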
Peg3 promoter: Peg3 promoter activity inhibition | AID 588405 | inhibition, % at 20 µM | actives 1.7% (n = 360,000) | HeLa PEG-Prom luciferase reporter, luminescence, overnight;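 active = inhibition of at least 50% at 20 µM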
KKLEB tox: reduces viability of KKLEB cystic fibrosis airway cells. KKLEB CF airway cells viability, ATPlite luminescence, overnight; hits give low values; cells stimulated with P. aeruginosa culture filtrate. activity change (cytotoxicity), % at 5 µM. actives 0.36% (n = 360,000). AID 602141;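 active = corrected activity change at or below -50% at 5 µM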
TROY signal inh: inhibitors of TROY-dependent NF-kB signaling. Q293 LMP1-TROYcd NF-kB luciferase reporter, 4 h. inhibition, % at 10 µM. actives 0.98% (n = 360,000). AID 1347056;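 active = compounds whose plate-normalised and pattern-corrected inhibition of the luciferase reporter signal at the single screening dose is 50% or more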
TWEAK Fn14 block: TWEAK-Fn14 signaling inhibition; TWEAK-stimulated Fn14 reporter cells, luciferase luminescence, 8 h; inhibition, % at 10 µM; actives 2% (n = 360,000); in the data active = inhibition above about 50%
Starred values were filed as active, the others as inactive; . = not tested or not shown; ! = not confirmed by another sample. This is a sample that favours compounds with a hit; in the whole collection about 4% have one here.

SMILES | HIF-2a block | CF NFkB block | Peg3 promoter | KKLEB tox | TROY signal inh | TWEAK Fn14 block
CC(C)CC(=O)/C(=C/c1ccc(N(C)C)cc1)n1cncn1 | -1 | -7 | -9 | 4 | -5 | 17
CCCc1ccc(Oc2cn[nH]c2-c2ccc(O)c(C)c2O)cc1 | -78 | 53* | 10 | 3 | 44 | 46
c1ccc(-c2csc3ncnc(NCc4ccccn4)c23)cc1 | 22 | 22 | 39 | -14 | -14 | 65*
CCOC(=O)c1c(-c2ccccc2)oc2cc(CN(C)C)c(O)c(CN(C)C)c12 | 27 | 40 | 68* | 17 | 42 | 44
OCCN=C1CCCc2c1[nH]c1ccc(Cl)cc21 | -18 | -10 | 28 | -10 | -34 | 8
CCOC(=O)c1sc(Nc2nc3c(OC)cccc3s2)cc1C | -223 | -13 | 77* | -5 | -18 | 44
CN1CCN(C2Cc3cc(Cl)ccc3Sc3cc(F)ccc32)CC1 (configuration not stated) | 8 | 26 | 91* | -7 | 9 | -16
c1ccc(CNCCCNCCCCNCCCNCc2ccccc2)cc1 | 28 | 11 | 110* | 8 | 10 | -18
OC(c1cc(C(F)(F)F)nc2c(Cl)cc(Cl)cc12)C1CCCCN1 (configuration not stated) | 3 | 6 | 109* | -4 | -19 | 19
O=C(OCC(=O)N1CCN(C(=O)c2ccco2)CC1)c1ccccc1C(=O)c1ccc(Cl)cc1 | 15 | 15 | 4 | 5 | -8 | 6
Cc1ccc(-c2nc3ccccc3[nH]2)cc1NC(=O)c1ccco1 | -120 | 6 | -137 | 4 | . | -15
CCOC(=O)CSC1=NC(=O)/C(=C/c2ccc(Br)cc2)S1 | -130 | 42 | 75* | -16 | -9 | -31
COc1c(Br)cc([N+](=O)[O-])c(OC)c1C(=O)NC(=O)Nc1cc(Cl)cc(Cl)c1 | 19 | 30 | 46 | -20 | 52* | 13
C=CCOc1ccc(Cl)cc1CNC1CCCC1 | 12 | 6 | 3 | -4 | 1 | -5
O=C(Nc1ccc(Cl)c(S(=O)(=O)N2CCOCC2)c1)c1cc2ccccc2oc1=O | -154 | 8 | 95* | -3 | 31 | 6
COc1cccc(Nc2nc(C(N)Cc3ccc(F)cc3)cs2)n1 (configuration not stated) | -9 | 37 | 114* | -28 | 14 | 6
O=C(NC12CC3CC(CC(C3)C1)C2)c1ccc(Br)o1 | -23 | -8 | -7 | -6 | -27 | 2
CC1(C)Cc2cccc(OCC(=O)N3CCN(c4cccc(Cl)c4)CC3)c2O1 | 8 | 8 | 8 | 11 | 12 | 1
O=C(NC1CCCCC1)C(c1ccc(F)cc1)N(Cc1cccs1)C(=O)CN1C(=O)c2ccccc2S1(=O)=O (configuration not stated) | 17 | 59* | 32 | -75* | 7 | -2
Oc1c(Cl)cc(Cl)cc1/C=N/NC(=S)NC1CC2C=CC1C2 (configuration not stated) | -6 | 50* | 29 | -72* | 4 | -16
COc1ccc(CN2CCN(c3ccc(F)cc3)CC2)c(OC)c1OC | 23 | -2 | 18 | 5 | 19 | 6
Cc1ccc(N2C(=O)CC(Sc3ncccn3)C2=O)cc1C (configuration not stated) | 8 | -10 | 14 | -4 | 1 | -17
O=C(NCCC1=CCCCC1)NC12CC3CC(CC(C3)C1)C2 | -188 | 11 | -278 | -23 | 63* | 48
CCOC(=O)C1=C(C)Nc2ccccc2N/C1=N\S(=O)(=O)c1ccccc1 | 6 | 3 | 3 | -5 | -1 | 5
CN(C)CCNc1ncnc2c1ncn2[C@H]1CN(Cc2cccnc2)C[C@@H](CO)O1 | 1 | 4 | 9 | 12 | -2 | -2
SMILES | HIF-2a block | CF NFkB block | Peg3 promoter | KKLEB tox | TROY signal inh | TWEAK Fn14 block
O=C1Nc2cc(Cl)cnc2N2CCCC12 (configuration not stated) | 24 | 23 | 22 | -10 | 4 | 9
COC(=O)c1ccc(C(=O)N(CCN(C)C)c2nc3c(Cl)cccc3s2)cc1 | 11 | -9 | -5 | 6 | -11 | 4
COc1ccc(-c2ccc3oc(-c4ccc(OC)cc4)c(C#CCO)c3c2)cc1 | 5 | 27 | 20 | -25 | 39 | 53*
O=C1/C(=C/N(C(=O)c2ccco2)c2ccc(Br)cc2)Sc2ccccc21 | -47 | -14 | -62 | -10 | 65* | 87*
Oc1ccc(CCNc2c3ccccc3nc3ccccc23)cc1O | 54* | -80 | 109* | -26 | -29 | -26
C1=C(CCNc2ncnc3c2[nH]c2ccccc23)CCCC1 | -160 | 42 | -74 | -21 | 40 | 69*
O=C(Nc1cccc([N+](=O)[O-])c1)c1cc2ccccc2cc1O | -271 | 60* | -257 | -52* | 12 | 83*
CCOC(=O)c1c(NC(=O)CSc2nc3ccc(C)cc3[nH]2)sc2c1CC(C)(C)NC2(C)C | 6 | 6 | 31 | -23 | 16 | 0
CC(C)Cn1c(C(C)C)nc([N+](=O)[O-])c1Sc1ccc(Cl)cn1 | 16 | 27 | 18 | -12 | -7 | 18
Cn1cnc2nc(Cl)nc(Cl)c21 | 35 | 35 | 6 | -11 | 18 | 54*
COc1ccc(-c2cnc(SCC(=O)Nc3nc(C(C)(C)C)cs3)n2Cc2ccco2)cc1 | 23 | -4 | 18 | 2 | -5 | 14
Cc1nc2ccn(Cc3ccccc3)c(=O)c2cc1C(=O)N1CCN(c2ccc(F)cc2)CC1 | 16 | -12 | 21 | -10 | -12 | -11
C=CCNc1c2c(nc3ncnn13)CC(C)CC2 (configuration not stated) | 25 | 13 | 18 | 3 | 29 | 21
CC(=O)Nc1ccccc1OCC(=O)c1cc(C)n(Cc2cccs2)c1C | -35 | 7 | -258 | -3 | 36 | 64*
COc1ccc(OC)c(NC(=O)CC2SC(=Nc3ccc(F)cc3)N(CCC3=CCCCC3)C2=O)c1 (configuration not stated) | -15 | 9 | 7 | -1 | -3 | 3
Cc1ccc(C)c(S(=O)(=O)Nc2nc3ccc(S(N)(=O)=O)cc3s2)c1 | 15 | 8 | 11 | -7 | 7 | -6
CC(=O)OCC(=O)[C@@]1(O)CC[C@H]2[C@@H]3C[C@H](C)C4=CC(=O)C=C[C@]4(C)[C@H]3[C@@H](O)C[C@@]21C | 30 | 77* | -13 | -11 | 5 | -8
CCOc1c(Cl)cc(/C=N/NC(N)=S)cc1OC | -2 | 0 | 22 | 7 | 13 | 52*
Cc1cccc(NC(=O)NCC(c2ccco2)N2CCCCC2)c1 (configuration not stated) | -51 | -3 | -47 | -6 | -27 | -3
CCC(C)Nc1nc(CN2CCOCC2)nc2sc3c(c12)CCC3 (configuration not stated) | 4 | 8 | 0 | 3 | . | 75*
COc1ccc(C(=O)NCCSc2ccccc2)cc1 | -59 | 13 | -93 | -5 | 14 | 61*
CCOC(=O)c1cnc(SCC(=O)Nc2sc(C)c(C)c2C#N)nc1N | 10 | 47 | 45 | -50* | 8 | -26
